# Measured values reported in the supplement of paper PMC10646978.
# ± gives the standard deviation.
# Tests used:
# Details in all cases: modulator concentration 10 µM
# [1] = tested on: RAW-Dual (murine macrophage reporter line); assay: NF-kB reporter (SEAP) activity fold change vs agonist alone; higher = enhanced NF-kB activity
# How it was run: (§1)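 Compound reached 10 μM final in each well by pin transfer, onto RAW-Dual murine macrophage reporter cells seeded at 50 000 per well in 384-well plates. After 1 hour at 37 °C, the cells were stimulated overnight with a PRR agonist. SEAP in the supernatant was read with QUANTI-Blue at 620 nm absorbance for NF-κB, and Lucia luciferase was read with QUANTI-Luc luminescence for IRF. Each signal was turned into fold change against the mean agonist-only control on the same plate, and two replicate plates were averaged with propagated errors.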
# [2] = tested on: RAW-Dual (murine macrophage reporter line); assay: IRF reporter (Lucia luciferase) activity fold change vs agonist alone; higher = enhanced IRF activity
# How it was run: as §1
# [3] = tested on: RAW-Dual (murine macrophage reporter line); assay: viability score (confluency relative to resting cells, overnight) (fraction); higher = more viable, active = viable (0.7 or more)
# How it was run: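 In 384-well plates, RAW-Dual macrophages received compound at a final 10 μM overnight. Two confluency masks were then made with IncuCyte software from IncuCyte images of all imaged wells. The viability score is defined as confluency relative to resting cells. Passing the cutoff required both masks to lie above 70% of resting cells.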
# [4] = agonist: CpG ODN 1826 0.5 ug/mL
Structure (SMILES),"NF-kB reporter [1, 4]",NF-kB reporter ([1]; agonist: LPS 0.1 ug/mL),NF-kB reporter ([1]; agonist: MPLA […]),IRF reporter ([2]; agonist: 3'3'-cGAMP 10 ug/mL),IRF reporter ([2]; agonist: LPS 0.1 ug/mL),IRF reporter ([2]; agonist: MPLA […]),viability score [3]
CNC(=O)c1cc(Oc2ccc(NC(=O)Nc3ccc(Cl)c(C(F)(F)F)c3)c(F)c2)ccn1.O,0.151 ± 0.012,0.0887 ± 0.0079,0.42 ± 0.035,0.0171 ± 0.0034,0.0276 ± 0.0016,0.0325 ± 0.0049,0.448 (inactive)
CCc1ccc(OCCSc2nc3ccccc3n2CCO)cc1,0.776 ± 0.075,1.08 ± 0.07,0.927 ± 0.073,0.986 ± 0.03,1.33 ± 0.15,1.13 ± 0.09,1.01 (active)
COc1ccc2oc(=O)c(C(=O)Nc3ccc(C(=O)O)cc3)cc2c1,0.909 ± 0.054,1.02 ± 0.1,0.953 ± 0.08,1.08 ± 0.035,1.17 ± 0.11,0.959 ± 0.13,0.987 (active)
CN(C)CCN(Cc1ccccc1)c1ccccn1.Cl,0.731 ± 0.19,0.911 ± 0.052,0.927 ± 0.064,0.811 ± 0.074,0.954 ± 0.22,0.854 ± 0.081,1.01 (active)
CC(=O)c1ccc(Nc2ncnc(Nc3ccc(C(C)=O)cc3)c2[N+](=O)[O-])cc1,1.04 ± 0.1,1.09 ± 0.076,0.939 ± 0.045,1.01 ± 0.091,1.06 ± 0.052,0.994 ± 0.076,0.991 (active)
CN(C)CCC(c1ccccc1)c1ccccn1.O=C(O)/C=C\C(=O)O (centres undefined),0.373 ± 0.016,0.227 ± 0.018,0.65 ± 0.036,0.0231 ± 0.0026,0.0283 ± 0.0046,0.0354 ± 0.0064,0.377 (inactive)
C=CCn1c(SCC(=O)NCCN2CCOCC2)nc2sc3c(c2c1=O)CCC3,0.99 ± 0.079,1.05 ± 0.069,0.852 ± 0.068,1.02 ± 0.081,1.48 ± 0.11,0.984 ± 0.083,1.01 (active)
Cc1cc(C)c(-c2csc(NC(=O)C=Cc3cccs3)n2)c(C)c1,0.618 ± 0.048,0.873 ± 0.091,1.44 ± 0.066,1.02 ± 0.071,1.12 ± 0.097,1.89 ± 0.17,0.8 (active)
O=C(NC(=S)Nc1ccc2[nH]c(=O)[nH]c2c1)c1ccc(Cl)cc1,0.958 ± 0.082,1.13 ± 0.075,0.95 ± 0.042,0.94 ± 0.17,1.03 ± 0.043,0.994 ± 0.22,1 (active)
Cc1ccc(NC(=O)c2ccc(CN3CCN(C)CC3)cc2)cc1Nc1nc(-c2cccnc2)cs1,0.228 ± 0.018,1.18 ± 0.067,1.74 ± 0.17,0.414 ± 0.051,0.703 ± 0.051,0.691 ± 0.058,0.981 (active)
COc1ccc(-c2cc(=O)oc3cc(OCc4cc5c(cc4Cl)OCO5)ccc23)cc1,0.738 ± 0.058,0.829 ± 0.13,1.08 ± 0.11,0.983 ± 0.053,1.17 ± 0.068,1.16 ± 0.15,1.01 (active)
COc1cc(C(=O)O)ccc1NC(=O)[C@@H]1N[C@@H](CC(C)(C)C)[C@](C#N)(c2ccc(Cl)cc2F)[C@H]1c1cccc(Cl)c1F,0.35 ± 0.03,0.513 ± 0.052,0.679 ± 0.058,0.608 ± 0.053,1.02 ± 0.21,0.952 ± 0.34,0.122 (inactive)
